# High-throughput results from PubChem.
# Only some compounds are listed: those with a hit (about 27% of all), similar ones and a draw of the others.
# sEH activator = soluble epoxide hydrolase activators, primary screen, biochemical, human sEH. activation, % at 2 µM. Bifunctional epoxide hydrolase 2 (Homo sapiens), P34913. purified human sEH enzymatic activity, activator screen. AID 717, 2007. hit rate 0.04% among 91,000; in the data active = activation above about 37%
# sEH inhibitor = soluble epoxide hydrolase inhibitors, primary screen, biochemical, human sEH | AID 707, 2007 | recombinant human sEH enzymatic activity assay | Bifunctional epoxide hydrolase 2 (Homo sapiens), P34913 | hit rate 0.34% among 91,000 | inhibition, % at 2 µM; in the data active = inhibition above about 80%
# CYP2C19 inh = blockers of cytochrome P450 2C19 activity – biochemical, luminescence, ADME assay, primary screen | P33261 | hit rate 21% among 96,000 | AID 778, 2007 | CYP2C19 Supersomes, luciferin-H EGE luminescence, 30 min | inhibition, % at 5 µM;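 active = CYP2C19 inhibition above a set limit at 5 µM in the primary screen, cut at about 50% in these data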;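 also: plate controls were negative control wells for no effect and 2.5 mM tranylcypromine positive control for full effect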
# CYP2C9 act = human CYP2C9 activators, primary screen, biochemical, luminescence; hit rate 1.4% among 96,000; recombinant CYP2C9, luciferin-H conversion; stronger effect = higher value; factor 1 = untreated enzyme, 0 = blocked; activation factor at 5 µM; AID 1024, 2008;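 active = activation factor of 2 or more for CYP2C9 at a 5 µM dose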;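 also: 0 = sulfaphenazole-blocked wells and 1 = vehicle-only wells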
# Target sequence (P11712 whole entry, looked up): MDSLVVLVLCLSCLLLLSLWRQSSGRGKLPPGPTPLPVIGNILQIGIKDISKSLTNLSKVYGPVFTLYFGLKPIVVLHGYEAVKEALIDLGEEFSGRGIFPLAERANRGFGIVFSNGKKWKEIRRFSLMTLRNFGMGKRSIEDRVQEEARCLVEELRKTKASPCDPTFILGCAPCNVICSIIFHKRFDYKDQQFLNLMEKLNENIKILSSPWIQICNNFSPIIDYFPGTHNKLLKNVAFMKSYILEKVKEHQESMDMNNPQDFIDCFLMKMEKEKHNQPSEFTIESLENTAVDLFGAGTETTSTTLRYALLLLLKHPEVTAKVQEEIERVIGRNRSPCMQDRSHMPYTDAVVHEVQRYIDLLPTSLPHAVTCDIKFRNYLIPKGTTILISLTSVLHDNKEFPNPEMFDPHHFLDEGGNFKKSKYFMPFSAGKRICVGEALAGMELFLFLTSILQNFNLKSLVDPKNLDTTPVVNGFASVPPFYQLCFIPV
# CYP2C9 inh = blockers of cytochrome P450 2C9 activity – biochemical, luminescence, ADME assay, primary screen | CYP2C9 Supersomes, luciferin-H conversion | inhibition, % at 5 µM | hit rate 20% among 96,000;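 active = blocking of liver enzyme CYP2C9 beyond about 50% at 5 µM, limit read from the data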
# CYP2C19 act = human CYP2C19 activators, primary screen, biochemical, luminescence; Cytochrome P450 2C19 (Homo sapiens), P33261; recombinant CYP2C19, luciferin-H EGE luminescence; stronger effect = higher value; 0 = fully inhibited enzyme, 1 = untreated enzyme; activation factor at 5 µM; 96,000 tested, under 10 active;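 active = activation factor of at least 2 at 5 µM in the primary screen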;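 also: 0 = wells with 2.5 mM tranylcypromine and 1 = vehicle-only wells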
# An asterisk follows results filed as active; . = no result shown.
SMILES,sEH activator,sEH inhibitor,CYP2C19 inh,CYP2C9 act,CYP2C9 inh,CYP2C19 act
CCOC(=O)C1CCCN(C(=O)c2sc3nc(-c4ccccc4)cn3c2C)C1 (centres undefined),5,-2,59*,0.4,56*,0.4
Cc1ccsc1C(=O)OCC(=O)Nc1sccc1C(N)=O,13,-13,25,0.7,28,0.7
Cc1ccc(S(=O)(=O)N2CCN(C(=O)Cc3ccccc3)CC2)cc1,10,-9,64*,0.7,33,0.4
COc1ccc(N2CCN(CC(=O)Nc3cc(C)on3)CC2)cc1,.,.,-8,0.9,8,1.1
COc1ccc(-c2nc3ccc(N4CCCC4)cc3c(=O)[nH]2)cc1OC,-13,14,-5,1,4,1
CC(C)COc1ccc(C(=O)OC2CC(C)(C)OCC2CN(C)C)cc1 (centres undefined),-3,4,8,0.8,16,0.9
O=C(NN1C(=O)C2C(C1=O)C1C=CC2C12CC2)c1ccncc1 (centres undefined),5,-2,52*,0.7,28,0.5
COc1ccc(N2CCN(CC(=O)N3CCC(C)CC3)CC2)cc1,-8,10,12,0.9,6,0.9
O=C(NC(=S)N1CCCc2ccccc21)c1ccccc1,-7,9,51*,0.9,6,0.5
O=C(O)C(Cc1ccccc1)N1Cc2ccccc2C1=O (centres undefined),-7,6,-4,0.8,17,1
CCOC(=O)N1CCC(N(CCOC)C(=O)Nc2ccc(Cl)c(Cl)c2)CC1,.,.,40,0.8,15,0.6
Nc1nc(C2CCCN2S(=O)(=O)c2ccc(Cl)cc2)cs1 (centres undefined),-3,3,80*,0.9,11,0.2
COCCN1C(=O)c2oc3ccccc3c(=O)c2C1c1cccc(O)c1 (centres undefined),10,-11,55*,0.6,43,0.4
O=C(O)CC(NC(=O)COc1ccc(Cl)cc1Cl)C(=O)O (centres undefined),0,3,0,1.1,-10,1
NC(=S)N/N=C/c1ccccc1OCc1cccc(Cl)c1,2,-2,21,0.9,10,0.8
CCNC(=O)CN(c1ccccc1)S(=O)(=O)c1ccc(Cl)cc1,7,-8,69*,0.7,33,0.3
COc1cccc(-c2ccc(=O)n(CC(=O)Nc3ccc(C(=O)N4CCCC4)cc3)n2)c1,12,-10,55*,0.6,36,0.5
COc1cc(C2C(C(=O)c3cccs3)=C(O)C(=O)N2Cc2ccco2)cc(OC)c1OC (centres undefined),-2,2,-2,0.8,22,1
O=C(C1CC(c2ccccc2O)=NO1)N1CCc2ccccc2C1 (centres undefined),5,-11,62*,0.7,34,0.4
COC(=O)CSc1nnc(C2COc3ccccc3O2)n1-c1ccccc1 (centres undefined),6,-6,58*,0.8,16,0.4
CCOc1ccc(CNC(=O)CCCOc2cc(=O)n(C)c3ccccc23)cc1,-48,48,69*,0.2,78*,0.3
CCN(c1ccccc1)S(=O)(=O)c1ccc(OCC(=O)Nc2cc(C)on2)cc1,4,0,16,0.3,67*,0.8
CSc1nc(-c2ccco2)nn1C(=O)c1ccc(Cl)cc1,-11,12,-7,1.1,-5,1.1
O=S(=O)(Nc1cccc2ncccc12)c1cccs1,.,.,35,2.9*,-193,0.6
CCOC(=O)CSc1ncnc2c1sc1nc(N3CCOCC3)c3c(c12)CCCC3,-5,8,18,0.5,54*,0.8
SMILES,sEH activator,sEH inhibitor,CYP2C19 inh,CYP2C9 act,CYP2C9 inh,CYP2C19 act
COc1ccc(-c2nn(C)c(=O)c3ccccc23)cc1NC(=O)Cn1nc(C)c2ccccc2c1=O,0,-1,30,0.4,58*,0.7
CC1(C)C(=O)OC(C(=O)c2ccccc2)C(C)(C)C1=O (centres undefined),7,-5,91*,0.4,58*,0.1
CCOc1ccc2[nH]c(=O)c(CN(Cc3ccc(F)cc3)C(=O)c3ccco3)cc2c1,-5,4,22,0.8,22,0.8
CCCOC(=O)c1ccc(OCC(O)Cn2c(C)nc3ccccc32)cc1 (centres undefined),.,.,22,0.5,48,0.8
O=C(O)c1cc(S(=O)(=O)N2CCOCC2)c(Sc2ccccn2)cc1Sc1ccccn1,.,.,5,0.8,22,1
O=C(Nc1ccc(CN2CCOCC2)cc1)c1ccc(-c2cc(Cl)ccc2Cl)o1,-43,42,55*,0.3,65*,0.5
COC(=O)c1ccc2c(=O)n(CCCCCC(=O)NCc3ccccc3)c(=O)[nH]c2c1,-41,42,17,0.5,51*,0.8
CCOC(=O)N1CCN(C(=O)c2oc3ccc(S(=O)(=O)N4CCOCC4)cc3c2C)CC1,.,.,55*,0.2,75*,0.4
CCOC(=O)C1(O)CSc2nc3sc(C(=O)O)c(C)c3c(=O)n21 (centres undefined),2,-2,-18,1.1,-15,1.2
CCOC(=O)Cn1c(=O)oc2cc(S(=O)(=O)NCCCc3ccccc3)ccc21,1,-2,34,0.3,68*,0.7
COc1cccc(N2CCN(Cc3ccsc3)CC2)c1,7,-6,91*,0.5,50*,0.1
CC1CCCCN1C(=O)CSc1nnc(-c2c[nH]c3ccccc23)o1 (centres undefined),.,.,79*,1.2,-15,0.2
Cc1ccc(C2C=C(c3ccccc3OC(F)F)Nc3ncnn32)cc1 (centres undefined),.,.,36,0.3,66*,0.6
CCn1cnc2sc(C(=O)N3CCN(c4ccc(OC)cc4)CC3)c(C)c2c1=O,19,-18,24,0.4,57*,0.8
CC(=O)c1cccc(NC(=O)CCS(=O)(=O)c2cccc3nonc23)c1,.,.,22,0.9,12,0.8
CCSc1nnc(NC(=O)c2csc3c2CCC(C)C3)s1 (centres undefined),2,-4,-20,0.2,82*,1.2
CCCc1cc(SCC(=O)Nc2c(C)n(C)n(-c3ccccc3)c2=O)n2c(nc3ccccc32)c1C#N,21,-20,-16,0.9,10,1.2
O=C(NC1CCCCC1)C(c1ccncc1)N(CC1CCCO1)C(=O)C(F)(F)F (centres undefined),-7,8,58*,0.6,42,0.4
Cc1cc(-c2ccco2)c(C#N)c2nc3ccccc3n12,.,.,4,1,5,1
O=C1C=C(NCC2CCCO2)CC(c2ccccc2)C1 (centres undefined),-4,4,73*,1,-3,0.3
Cc1ccc(N=Cc2ccc[nH]2)c(O)c1,-4,6,1,1.1,-6,1
CS(=O)(=O)Nc1ccccc1C(=O)N1CCN(c2ccccc2)CC1,6,-4,71*,1,-1,0.3
Cc1sc(NC(=O)c2ccccc2)c(C(=O)N2CCN(C)CC2)c1C,9,-9,-1,1,-3,1
CCOC(=O)CNC(=O)c1cn(CC(C)C)c(=O)c2cc(OC)c(OC)cc12,-8,6,.,.,.,.
CCCCn1c(SCC(=O)NCc2ccccc2)nc2ccc(N3CCOCC3)cc2c1=O,-11,12,34,0.3,74*,0.7
Cc1ccc(C)c(N(CC(N)=O)S(C)(=O)=O)c1,-4,4,-7,1.1,-14,1.1
